# Experimental data reported in the supplement of paper PMC8728848.
# The entries come from a sample that favours the strongest signals as a whole.
# B1: PX9961X-pdi-531-24-531 (Parabacteroides distasonis) (protein)
# chain: DLTEEIHSSVIAENYYNNAGEVMAAMMRPWGHFCGTMQVAQSPWSCNELSSDCAAWPQKGRHGYDNGDWIRLHRHQWIPTDGQVVDAWKKLFEGIGYANNFLTDTENIDFEALQVPMSKAQAQAEMRVYRAYCYWYVMDMFGTAPICEKIGEINPSSKSRAELFAWIEKELNESIPSLSESKTETYGRVSKWGAYALLARLYLNAEIYTGQARWDDCIAACDELAKGGFALDKKWNDTFRADNDKRSTEIIWSIVYDEVYAKGMGWYQRWLHYAHQTGWDLQSGPWNGLVTQPTFYDSFADNDLRKIEGFLIGKQYPRKVDENGNYYYDTTAEPLKGSEEYNGQDLVFVNYIKSMTEGEENSGARSIKYEIQPGTTGDMNNDWVMFRYSEVIYNKAEALMRKNGGKATQEVVDMINSVRQRSFKAEDWEKAKYTTATLTMDEFLAEKGREFAFEGIRRTDLVRFNKFVTTSWWDKTASNEPKRNIFPIPQRQLDANANLSPNEANSLF
# Legend:
# Assay in all cases: glycan array binding signal (z-score within array); higher = stronger binding
# Settings in all cases: glycan notation: IUPAC condensed, linker removed
# [1] = biological target: Fuc(a1-2)Gal(b1-3)[Fuc(a1-4)]GlcNAc(b1-2)Man(a1-3)[Fuc(a1-2)Gal(b1-3)[Fuc(a1-4)]GlcNAc(b1-2)Man(a1-3)]Man(b1-4)GlcNAc(b1-4)GlcNAc
# In short: (§1)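 Negative Z-scores can be read as non-binding. The Z-score is calculated within each array and then averaged across arrays of one protein sequence at different concentrations or buffers and across linkers. Arrays, 3228 in all, were curated from the Consortium for Functional Glycomics database and kept only where the protein sequence was available.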
# [2] = biological target: Fuc(a1-2)Gal(b1-4)GlcNAc(b1-2)Man(a1-3)[Fuc(a1-2)Gal(b1-4)GlcNAc(b1-2)Man(a1-6)]Man(b1-4)GlcNAc(b1-4)GlcNAc
# In short: as §1
# [3] = biological target: Fuc(a1-2)Gal(b1-4)GlcNAc(b1-2)Man(a1-3)[Fuc(a1-2)Gal(b1-4)GlcNAc(b1-2)Man(a1-6)]Man(b1-4)GlcNAc(b1-4)[Fuc(a1-6)]GlcNAc
# In short: as §1
# [4] = biological target: Fuc(a1-2)Gal(b1-4)GlcNAc(b1-3)[Fuc(a1-2)Gal(b1-4)GlcNAc(b1-6)]GalNAc
# In short: as §1
# [5] = biological target: Fuc(a1-2)Gal(b1-4)[Fuc(a1-3)]GlcNAc(b1-3)GalNAc
# In short: as §1
# [6] = biological target: Fuc(a1-2)Gal6S(b1-3)GlcNAc
# In short: as §1
# [7] = biological target: Fuc(a1-2)[Gal(a1-3)]Gal(b1-3)GalNAc(b1-3)Gal(a1-4)Gal(b1-4)Glc
# In short: as §1
# [8] = biological target: Fuc(a1-2)[Gal(a1-3)]Gal(b1-4)GlcNAc(b1-2)Man
# In short: as §1
# [9] = biological target: Fuc(a1-2)[GalNAc(a1-3)]Gal(b1-4)GlcNAc(b1-2)Man(a1-3)[Fuc(a1-2)[GalNAc(a1-3)]Gal(b1-4)GlcNAc(b1-2)Man(a1-6)]Man(b1-4)GlcNAc(b1-4)GlcNAc
# In short: as §1
# [10] = biological target: Fuc(a1-3)[Gal3S(b1-4)]Glc
# In short: as §1
# [11] = biological target: Fuc(a1-3)[Gal3S(b1-4)]GlcNAc6S
# In short: as §1
# [12] = biological target: Gal(a1-3)Gal(b1-3)GlcNAc(b1-2)Man(a1-3)[Gal(a1-3)Gal(b1-3)GlcNAc(b1-2)Man(a1-6)]Man(b1-4)GlcNAc(b1-4)GlcNAc
# In short: as §1
# [13] = biological target: Gal(a1-3)Gal(b1-4)GlcNAc(b1-2)Man(a1-3)[Gal(a1-3)Gal(b1-4)GlcNAc(b1-2)Man(a1-6)]Man(b1-4)GlcNAc(b1-4)GlcNAc
# In short: as §1
# [14] = biological target: Gal(a1-3)[Gal(a1-4)]Gal(b1-4)GlcNAc
# In short: as §1
# [15] = biological target: Gal(b1-3)GalNAc(a1-3)[Fuc(a1-2)]Gal(b1-4)Glc
# In short: as §1
# [16] = biological target: Gal(b1-3)GlcNAc(b1-2)Man(a1-3)[Gal(b1-3)GlcNAc(b1-2)Man(a1-6)]Man(b1-4)GlcNAc(b1-4)GlcNAc
# In short: as §1
# [17] = biological target: Gal(b1-3)GlcNAc(b1-3)Gal(b1-4)GlcNAc(b1-2)[Gal(b1-3)GlcNAc(b1-3)Gal(b1-4)GlcNAc(b1-6)]Man(a1-6)[Gal(b1-3)GlcNAc(b1-3)Gal(b1-4)GlcNAc(b1-2)Man(a1-3)]Man(b1-4)GlcNAc(b1-4)[Fuc(a1-6)]GlcNAc
# In short: as §1
# [18] = biological target: Gal(b1-3)GlcNAc(b1-3)Gal(b1-4)GlcNAc(b1-3)Gal(b1-4)GlcNAc(b1-2)[Gal(b1-3)GlcNAc(b1-3)Gal(b1-4)GlcNAc(b1-3)Gal(b1-4)GlcNAc(b1-6)]Man(a1-6)[Gal(b1-3)GlcNAc(b1-3)Gal(b1-4)GlcNAc(b1-3)Gal(b1-4)GlcNAc(b1-2)Man(a1-3)]Man(b1-4)GlcNAc(b1-4)[Fuc(a1-6)]GlcNAc
# In short: as §1
# [19] = biological target: Gal(b1-3)GlcNAc(b1-6)GalNAc
# In short: as §1
# [20] = biological target: Gal(b1-3)[Fuc(a1-4)]GlcNAc(b1-3)Gal(b1-4)[Fuc(a1-3)]GlcNAc
# In short: as §1
# [21] = biological target: Gal(b1-4)GlcNAc(b1-3)Gal(b1-4)GlcNAc(b1-2)[Gal(b1-4)GlcNAc(b1-3)Gal(b1-4)GlcNAc(b1-6)]Man(a1-6)[Gal(b1-4)GlcNAc(b1-3)Gal(b1-4)GlcNAc(b1-2)Man(a1-3)]Man(b1-4)GlcNAc(b1-4)GlcNAc
# In short: as §1
# [22] = biological target: Gal(b1-4)GlcNAc(b1-3)Gal(b1-4)GlcNAc(b1-3)Gal(b1-4)GlcNAc(b1-3)Gal(b1-4)GlcNAc(b1-2)[Gal(b1-4)GlcNAc(b1-3)Gal(b1-4)GlcNAc(b1-3)Gal(b1-4)GlcNAc(b1-3)Gal(b1-4)GlcNAc(b1-6)]Man(a1-6)[Gal(b1-4)GlcNAc(b1-3)Gal(b1-4)GlcNAc(b1-3)Gal(b1-4)GlcNAc(b1-3)Gal(b1-4)GlcNAc(b1-2)Man(a1-3)]Man(b1-4)GlcNAc(b1-4)[Fuc(a1-6)]GlcNAc
# In short: as §1
# [23] = biological target: Gal(b1-4)GlcNAc(b1-3)Gal(b1-4)GlcNAc(b1-3)Gal(b1-4)GlcNAc(b1-3)Gal(b1-4)GlcNAc(b1-3)Gal(b1-4)GlcNAc(b1-2)[Gal(b1-4)GlcNAc(b1-3)Gal(b1-4)GlcNAc(b1-3)Gal(b1-4)GlcNAc(b1-3)Gal(b1-4)GlcNAc(b1-3)Gal(b1-4)GlcNAc(b1-6)]Man(a1-6)[Gal(b1-4)GlcNAc(b1-3)Gal(b1-4)GlcNAc(b1-3)Gal(b1-4)GlcNAc(b1-3)Gal(b1-4)GlcNAc(b1-3)Gal(b1-4)GlcNAc(b1-2)Man(a1-3)]Man(b1-4)GlcNAc(b1-4)[Fuc(a1-6)]GlcNAc
# In short: as §1
# [24] = biological target: Gal(b1-4)GlcNAc(b1-3)Gal(b1-4)GlcNAc(b1-3)GalNAc
# In short: as §1
# [25] = biological target: Gal(b1-4)GlcNAc(b1-6)[Gal(b1-3)]GalNAc
# In short: as §1
# GalNAc(a1-3)Gal = biological target: GalNAc(a1-3)Gal
# In short: as §1
# [26] = biological target: GalNAc(b1-3)Gal(a1-4)Gal(b1-4)GlcNAc
# In short: as §1
# [27] = biological target: GalNAc(b1-3)Gal(a1-6)Gal(b1-4)Glc
# In short: as §1
# GalNAc(b1-4)Gal(b1-4)Glc = biological target: GalNAc(b1-4)Gal(b1-4)Glc
# In short: as §1
# [28] = biological target: GlcNAc(a1-4)Gal(b1-4)GlcNAc(b1-3)Gal(b1-4)GlcNAc
# In short: as §1
# [29] = biological target: GlcNAc(b1-3)Gal(b1-4)GlcNAc(b1-3)Gal(b1-4)GlcNAc(b1-3)Gal(b1-4)GlcNAc(b1-2)[GlcNAc(b1-3)Gal(b1-4)GlcNAc(b1-3)Gal(b1-4)GlcNAc(b1-3)Gal(b1-4)GlcNAc(b1-6)]Man(a1-6)[GlcNAc(b1-3)Gal(b1-4)GlcNAc(b1-3)Gal(b1-4)GlcNAc(b1-3)Gal(b1-4)GlcNAc(b1-2)Man(a1-3)]Man(b1-4)GlcNAc(b1-4)[Fuc(a1-6)]GlcNAc
# In short: as §1
# [30] = biological target: GlcNAc(b1-3)Gal(b1-4)GlcNAc(b1-6)[GlcNAc(b1-3)]Gal(b1-4)GlcNAc
# In short: as §1
# Kdn(a2-3)Gal(b1-4)GlcNAc = biological target: Kdn(a2-3)Gal(b1-4)GlcNAc
# In short: as §1
# [31] = biological target: Neu5Ac(a2-3)Gal(b1-3)GlcNAc(b1-3)GalNAc
# In short: as §1
# [32] = biological target: Neu5Ac(a2-3)Gal(b1-3)[Neu5Ac(a2-6)]GlcNAc(b1-3)[Fuc(a1-3)[Gal(b1-4)]GlcNAc(b1-6)]Gal(b1-4)Glc
# In short: as §1
# [33] = biological target: Neu5Ac(a2-3)Gal(b1-4)GlcNAc(b1-2)[Neu5Ac(a2-3)Gal(b1-4)GlcNAc(b1-6)]Man(a1-6)[Neu5Ac(a2-3)Gal(b1-4)GlcNAc(b1-2)Man(a1-3)]Man(b1-4)GlcNAc(b1-4)GlcNAc
# In short: as §1
# [34] = biological target: Neu5Ac(a2-3)Gal(b1-4)GlcNAc(b1-3)Gal(b1-4)GlcNAc(b1-3)[Neu5Ac(a2-3)Gal(b1-4)GlcNAc(b1-3)Gal(b1-4)GlcNAc(b1-6)]GalNAc
# In short: as §1
# [35] = biological target: Neu5Ac(a2-3)[GalNAc(b1-4)]Gal(b1-4)Glc
# In short: as §1
# [36] = biological target: Neu5Ac(a2-6)Gal(b1-4)GlcNAc(b1-2)Man(a1-3)[Man(a1-6)]Man(b1-4)GlcNAc(b1-4)GlcNAc
# In short: as §1
# Neu5Ac(a2-6)GalNAc = biological target: Neu5Ac(a2-6)GalNAc
# In short: as §1
# [37] = biological target: Neu5Ac(a2-8)Neu5Ac(a2-3)Gal(b1-3)GalNAc(b1-4)[Neu5Ac(a2-3)]Gal(b1-4)Glc
# In short: as §1
# [38] = biological target: Neu5Ac(a2-8)Neu5Ac(a2-3)Gal(b1-4)GlcNAc
# In short: as §1
# [39] = biological target: Neu5Ac(a2-8)Neu5Gc(a2-3)Gal(b1-4)GlcNAc
# In short: as §1
binder,measurement,setting,value
B1,glycan array binding signal (z-score),[1],0.026
same,glycan array binding signal (z-score),[2],1.28
same,glycan array binding signal (z-score),[3],-0.118
same,glycan array binding signal (z-score),[4],-0.351
same,glycan array binding signal (z-score),[5],0.289
same,glycan array binding signal (z-score),[6],-0.189
same,glycan array binding signal (z-score),[7],-0.567
same,glycan array binding signal (z-score),[8],-0.156
same,glycan array binding signal (z-score),[9],0.31
same,glycan array binding signal (z-score),[10],0.374
same,glycan array binding signal (z-score),[11],-0.332
same,glycan array binding signal (z-score),[12],3.82
same,glycan array binding signal (z-score),[13],0.935
same,glycan array binding signal (z-score),[14],7.26
same,glycan array binding signal (z-score),[15],0.221
same,glycan array binding signal (z-score),[16],4.29
same,glycan array binding signal (z-score),[17],3.82
same,glycan array binding signal (z-score),[18],7.05
same,glycan array binding signal (z-score),[19],1.52
same,glycan array binding signal (z-score),[20],-0.466
same,glycan array binding signal (z-score),[21],2.17
same,glycan array binding signal (z-score),[22],3.6
same,glycan array binding signal (z-score),[23],3.41
same,glycan array binding signal (z-score),[24],0.788
same,glycan array binding signal (z-score),[25],-0.374
same,glycan array binding signal (z-score),GalNAc(a1-3)Gal,0.96
same,glycan array binding signal (z-score),[26],-0.236
same,glycan array binding signal (z-score),[27],2.61
same,glycan array binding signal (z-score),GalNAc(b1-4)Gal(b1-4)Glc,-0.106
same,glycan array binding signal (z-score),[28],-0.352
same,glycan array binding signal (z-score),[29],0.524
same,glycan array binding signal (z-score),[30],-0.581
same,glycan array binding signal (z-score),Kdn(a2-3)Gal(b1-4)GlcNAc,-0.114
same,glycan array binding signal (z-score),[31],-0.825
same,glycan array binding signal (z-score),[32],0.188
same,glycan array binding signal (z-score),[33],0.2
same,glycan array binding signal (z-score),[34],-0.773
same,glycan array binding signal (z-score),[35],-0.049
same,glycan array binding signal (z-score),[36],-0.755
same,glycan array binding signal (z-score),Neu5Ac(a2-6)GalNAc,-0.425
same,glycan array binding signal (z-score),[37],0.572
same,glycan array binding signal (z-score),[38],-0.116
same,glycan array binding signal (z-score),[39],14.4
